Compounds with a hit are over-represented: about 3.3% of the library has one in this group of screens.
NOD2 RIPK2 PPI: blocks binding of human NOD2 to RIPK2; inhibition, % at 4.98 µM; O43353; CHO BLA complementation NOD2-RIPK2, CCF4 ratio; hit rate 0.38% among 360,000; in the data active means inhibition above about 21%;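 further: 0% = vehicle only and 100% = reference blocker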
TLR4-MyD88 BLA: TLR4-MyD88 interaction inhibition in cells; HeLa CL3-4 TLR4/MyD88 BLA complementation, FRET ratio; inhibition, % at 8.4 µM; AID 861; hit rate 0.18% among 200,000; in the data active means inhibition above about 25%;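 further: 0% = vehicle and 100% = reference inhibitor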
Target sequence (O00206 whole entry, looked up): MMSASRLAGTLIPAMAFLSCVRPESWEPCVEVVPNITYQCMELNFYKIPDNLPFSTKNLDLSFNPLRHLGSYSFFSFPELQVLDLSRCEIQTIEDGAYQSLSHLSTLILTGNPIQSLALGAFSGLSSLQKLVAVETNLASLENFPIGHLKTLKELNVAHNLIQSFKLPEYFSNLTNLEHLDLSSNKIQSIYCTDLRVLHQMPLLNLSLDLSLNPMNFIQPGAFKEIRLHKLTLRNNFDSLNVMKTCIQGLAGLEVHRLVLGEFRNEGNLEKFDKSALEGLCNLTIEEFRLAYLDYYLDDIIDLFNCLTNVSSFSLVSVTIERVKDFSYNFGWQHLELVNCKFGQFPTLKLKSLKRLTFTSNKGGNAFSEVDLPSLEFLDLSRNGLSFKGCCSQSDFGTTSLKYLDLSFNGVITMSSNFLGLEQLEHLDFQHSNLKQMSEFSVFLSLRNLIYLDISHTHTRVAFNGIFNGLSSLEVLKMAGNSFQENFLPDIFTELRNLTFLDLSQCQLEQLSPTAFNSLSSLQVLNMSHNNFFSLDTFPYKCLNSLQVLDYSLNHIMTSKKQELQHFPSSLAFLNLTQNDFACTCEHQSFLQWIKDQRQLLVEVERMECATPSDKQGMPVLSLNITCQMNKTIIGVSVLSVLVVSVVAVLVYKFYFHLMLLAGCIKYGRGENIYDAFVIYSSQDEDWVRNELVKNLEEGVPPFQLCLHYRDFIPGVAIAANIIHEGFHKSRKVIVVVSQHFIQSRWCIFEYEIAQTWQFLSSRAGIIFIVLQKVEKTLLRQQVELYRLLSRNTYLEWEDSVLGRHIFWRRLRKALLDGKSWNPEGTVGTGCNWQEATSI
Target sequence (Q99836 whole entry, looked up): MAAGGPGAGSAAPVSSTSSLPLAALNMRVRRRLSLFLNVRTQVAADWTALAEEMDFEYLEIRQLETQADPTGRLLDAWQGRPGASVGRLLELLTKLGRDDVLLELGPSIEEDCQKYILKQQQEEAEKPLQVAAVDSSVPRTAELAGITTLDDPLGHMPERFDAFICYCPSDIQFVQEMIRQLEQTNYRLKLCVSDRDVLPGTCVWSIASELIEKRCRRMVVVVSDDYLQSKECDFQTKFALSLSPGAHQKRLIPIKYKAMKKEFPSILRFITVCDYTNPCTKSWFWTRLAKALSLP
PRMT1 inh: inhibitors of human PRMT1 | Q99873 | recombinant PRMT1, activity-based probe fluorescence polarization | inhibition, % at 2.79 µM | hit rate 1.3% among 370,000;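 active means inhibition above about 21% made by adding two undisclosed values, limit read from the data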
ABHD5-PLIN5 inh: inhibitors of human ABHD5-perilipin-5 interaction | inhibition, % at 4 µM | Split G. princeps luciferase complementation, luminescence, 4 h | hit rate 0.78% among 360,000 | AID 602281;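 active means inhibition above the mean inhibition across every tested compound plus 3 SD, cut at about 22% in these data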;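 further: 0% = DMSO only wells and the 100% control is not disclosed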
TLR9-MyD88 inh: TLR9-MyD88 interaction inhibition. CHO BLA complementation TLR9-MyD88, CCF4 FRET ratio. inhibition, % at 4.98 µM. hit rate 0.21% among 340,000;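 active means inhibition above the mean over all tested compounds plus 3 SD, cut at about 21% in these data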;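 further: 0% = DMSO only wells and 100% = clavulanate BLA inhibitor control wells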
rCAG RNA binder: molecules binding r(CAG) RNA repeats; inhibition, % at 3 µM; hit rate 1.3% among 370,000; r(CAG) RNA repeat, TO-PRO-1 dye displacement fluorescence;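 active means inhibition above the plate cutoff, the mean of all test compounds on that plate plus 3 SD, cut at about 35% in these data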;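 further: 0% = DMSO alone and 100% = 100 µM mitoxantrone as full dye displacement; higher means more dye released from RNA so lower well fluorescence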
rCAG bind conf: r(CAG) RNA repeat binding, confirmation; inhibition, % at 3 µM; hit rate 70% among 4,300; TO-PRO-1 dye displacement fluorescence; shares compounds with rCAG RNA binder; AID 652065;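 active means inhibition above a per-plate cutoff, the mean inhibition of sample wells plus 3 SD, cut at about 35% in these data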;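 further: loss of TO-PRO-1 fluorescence as compound displaces dye from 1x1 AA loop RNA; 0% = DMSO only wells and 100% = 100 µM mitoxantrone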
DNA CAG counter: counter-screen for rCAG RNA binders: DNA CAG dye complex inhibitors; shares compounds with rCAG RNA binder; d(CAG) DNA oligo TO-PRO-1 dye displacement, fluorescence; inhibition, % at 3 µM; hit rate 94% among 4,300; AID 652068;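 active means inhibition above its plate's cutoff, the mean test-well inhibition plus 3 SD, cut at about 4.8% in these data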;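 further: 0% = DNA dye mix with DMSO and 100% = 100 µM mitoxantrone; hits displace the dye from DNA and so lower well fluorescence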
DNA CAG DR: DNA CAG dye complex inhibition, dose response counter-screen; shares compounds with rCAG RNA binder; DNA CAG/GTC duplex TO-PRO-1 dye displacement fluorescence; IC50, µM; hit rate 20% among 250; in the data active means IC50 below about 10 µM
Numbers without * were called inactive; i = inactive; · = not tested or not shown.

SMILES | NOD2 RIPK2 PPI | TLR4-MyD88 BLA | PRMT1 inh | ABHD5-PLIN5 inh | TLR9-MyD88 inh | rCAG RNA binder | rCAG bind conf | DNA CAG counter | others
CC(=Cc1ccccc1)C=C1SC(=S)N(CCCC(=O)Nc2ccc(C(=O)O)c(O)c2)C1=O | 5 | · | -1 | 6 | · | 93* | 92* | 76*
N#CC1=C(S)N(c2ccccc2)C(c2ccc(-c3ccc(Cl)c(Cl)c3)o2)NC1=O (centres undefined) | 0 | · | 14 | 0 | 1 | 84* | 91* | 79*
Cc1ccc([C@H]2C(C(=O)O)=CC[C@@H](c3ccc4c(c3)OCO4)N2S(=O)(=O)c2ccc(C)cc2)cc1 | -2 | · | 1 | -13 | -11 | 63* | 61* | 22*
O=C(NNC(=O)c1ccc2ccccc2c1)c1cccc(Br)c1 | -3 | · | -4 | -3 | -3 | 4 | · | ·
Cc1ccc(S(=O)(=O)N2CCC3(CC2)OCCO3)cc1 | -3 | · | -4 | -6 | -8 | -4 | · | ·
O=C(O)c1cc(C(=O)O)cc(N2C(=O)c3ccccc3C2=O)c1 | · | · | -1 | · | · | 3 | · | ·
CC1OC(Oc2ccc3ccc(=O)oc3c2-c2c(O)ccc3cc(Oc4ccc5ccc(=O)oc5c4)c(=O)oc23)C(O)C(O)C1O (centres undefined) | -2 | -3 | 2 | 0 | 1 | 38* | 24 | 8.7*
COc1ccc(OC)c(NC(=O)CS(=O)(=O)c2cn(CC(=O)N3CCOCC3)c3ccccc23)c1 | -6 | · | 0 | 7 | -5 | 4 | · | ·
O=C(O)c1nn2cc(CCO)cnc2c1Cl | -9 | 5 | 2 | -4 | -6 | 7 | · | ·
COc1ccc2ccccc2c1C=Nn1c(-c2n[nH]c3c2CCC3)n[nH]c1=S | · | · | 3 | · | · | 48* | 49* | 18*
Cc1ccc(OCC(=O)Nc2nnc(S(=O)(=O)N3CCCCC3)s2)cc1 | -3 | · | 13 | 0 | -3 | 50* | 41* | 18*
CCC(C)[C@H](Nc1nc(-c2ccccc2)nc2c1oc1ccccc12)C(=O)O (some centres undefined) | 7 | 12 | 2 | -13 | 1 | 74* | 70* | 32* | DNA CAG DR=i
O=C(CCN1C(=O)/C(=C/c2cccs2)SC1=S)Nc1cccc(C(=O)O)c1 | -1 | · | 1 | -5 | 2 | 60* | 52* | 18*
CCOc1ccc(-n2c(SCC(=O)Nc3ccc(S(=O)(=O)Nc4nccs4)cc3)nnc2-c2ccncc2)cc1 | · | · | -3 | · | · | 69* | 59* | 26*
COC(=O)c1ccc(N2NC(=O)/C(=C/c3ccc(-c4ccc(Cl)c(C(=O)O)c4)o3)C2=O)cc1 | 1 | 6 | 19 | 6 | 3 | 41* | 69* | 29*
CCOc1ccc(-n2c(SCC(=O)Nc3ccc(S(=O)(=O)Nc4nccs4)cc3)nnc2-c2ccco2)cc1 | · | · | 6 | · | · | 68* | 69* | 28*
CCCCN1C[C@@H](COCc2ccccc2)Oc2cc(F)ccc2S1(=O)=O | · | · | -5 | · | · | 1 | · | ·
CC(C)(C)C1CCc2c(sc(NC(=O)C3CC=CCC3C(=O)O)c2C#N)C1 (centres undefined) | -4 | 3 | -2 | -10 | -4 | 80* | 72* | 36*
Cc1cc2[nH]c3c(c[n+](C)c4ccccc34)c2cc1C | 8 | 17 | 0 | 5 | 7 | 22 | · | ·
CC(C)(CNC(=O)c1cccc(S(=O)(=O)N2CCCCC2)c1)N1CCOCC1 | -4 | · | 2 | 2 | 3 | 2 | · | ·
Cc1ccc(C)c(-c2cc(C(=O)NNC(=S)NCC(C)C)c3ccccc3n2)c1 | -6 | 11 | -1 | -11 | -12 | 45* | 67* | 24* | DNA CAG DR=>30
CCCOc1ccc2ccccc2c1/C=C1\SC(=O)NC1=O | 2 | · | 1 | -5 | 0 | 53* | 44* | 13*
O=C(NC1CC1)C(=O)c1c[nH]c2ccccc12 | 0 | · | 0 | 4 | 0 | -4 | · | ·
